# Experiments:
# Experiment in all cases: DAPPL (digital affinity profiling via proximity ligation, sequencing); 10 mM Tris-HCl pH 7.5, 50 mM NaCl, 1 mM DTT, 4% glycerol, room temperature, 30 min; GST-TFs on glutathione beads, 16-mer random dsDNA library, 0.1% formaldehyde crosslink after washing; high values mean tight binding
# Settings in all cases: protein: recombinant; tags: N-terminal GST; dsDNA, one strand shown
# FLI1 = biological target: T1, FLI1 (Homo sapiens, UniProt Q01543 1-452)
# T1 sequence: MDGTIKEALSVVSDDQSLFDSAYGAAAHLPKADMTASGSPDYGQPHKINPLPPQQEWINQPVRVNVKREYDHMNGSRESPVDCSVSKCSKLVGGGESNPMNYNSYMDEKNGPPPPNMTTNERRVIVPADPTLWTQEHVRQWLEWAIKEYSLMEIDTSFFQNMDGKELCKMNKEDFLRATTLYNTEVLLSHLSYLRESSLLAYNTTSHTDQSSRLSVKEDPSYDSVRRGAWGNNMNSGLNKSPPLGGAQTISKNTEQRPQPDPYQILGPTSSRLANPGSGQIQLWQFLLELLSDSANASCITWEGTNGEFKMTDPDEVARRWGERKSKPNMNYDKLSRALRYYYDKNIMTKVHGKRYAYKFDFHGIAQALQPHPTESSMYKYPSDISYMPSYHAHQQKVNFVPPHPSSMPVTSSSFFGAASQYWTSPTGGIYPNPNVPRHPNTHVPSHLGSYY
# How it was run: (§1)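 Binding signal is given per hexamer as its read frequency for a factor divided by its frequency in the tag-only sample. GST-fused human transcription factors were expressed in yeast, captured on glutathione beads, barcoded with DNA and pooled with that sample, then incubated with 200 nmole of a 16-mer random double-stranded DNA library in Tris/NaCl/DTT/glycerol buffer for 30 min at room temperature. The pools were then washed, crosslinked, proximity-ligated, amplified by PCR and sequenced on an Illumina NextSeq500.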
# GABPA = biological target: T2, GABPA (Homo sapiens, UniProt Q06546 1-454)
# T2 sequence: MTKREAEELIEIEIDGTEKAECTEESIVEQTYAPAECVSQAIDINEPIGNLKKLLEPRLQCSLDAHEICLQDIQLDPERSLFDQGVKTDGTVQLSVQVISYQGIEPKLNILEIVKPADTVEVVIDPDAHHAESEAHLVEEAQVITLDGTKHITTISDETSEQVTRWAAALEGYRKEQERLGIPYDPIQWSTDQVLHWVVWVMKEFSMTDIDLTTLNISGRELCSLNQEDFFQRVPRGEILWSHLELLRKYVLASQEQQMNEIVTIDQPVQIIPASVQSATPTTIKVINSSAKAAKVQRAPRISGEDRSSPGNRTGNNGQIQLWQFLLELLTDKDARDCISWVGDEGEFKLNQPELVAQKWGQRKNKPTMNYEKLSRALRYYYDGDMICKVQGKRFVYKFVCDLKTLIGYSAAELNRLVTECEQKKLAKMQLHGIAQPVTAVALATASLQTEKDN
# How it was run: as §1
# ERG = biological target: T3, ERG (Homo sapiens, UniProt P11308 1-479)
# T3 sequence: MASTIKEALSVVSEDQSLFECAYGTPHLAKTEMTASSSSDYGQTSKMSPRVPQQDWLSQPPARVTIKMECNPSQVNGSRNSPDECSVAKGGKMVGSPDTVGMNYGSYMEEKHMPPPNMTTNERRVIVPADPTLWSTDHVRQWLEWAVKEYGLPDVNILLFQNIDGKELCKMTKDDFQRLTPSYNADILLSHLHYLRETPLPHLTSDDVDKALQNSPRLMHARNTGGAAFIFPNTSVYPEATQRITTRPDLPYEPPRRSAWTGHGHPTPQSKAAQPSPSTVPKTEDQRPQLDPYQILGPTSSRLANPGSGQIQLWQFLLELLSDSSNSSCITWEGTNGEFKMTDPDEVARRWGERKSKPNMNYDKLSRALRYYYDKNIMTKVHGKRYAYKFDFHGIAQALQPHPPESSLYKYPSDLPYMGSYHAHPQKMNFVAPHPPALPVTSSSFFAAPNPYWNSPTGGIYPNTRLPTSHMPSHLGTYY
# How it was run: as §1
# ELF1 = ELF1 (Homo sapiens, UniProt P32519 1-619)
# ELF1, sequence (P32519 whole entry): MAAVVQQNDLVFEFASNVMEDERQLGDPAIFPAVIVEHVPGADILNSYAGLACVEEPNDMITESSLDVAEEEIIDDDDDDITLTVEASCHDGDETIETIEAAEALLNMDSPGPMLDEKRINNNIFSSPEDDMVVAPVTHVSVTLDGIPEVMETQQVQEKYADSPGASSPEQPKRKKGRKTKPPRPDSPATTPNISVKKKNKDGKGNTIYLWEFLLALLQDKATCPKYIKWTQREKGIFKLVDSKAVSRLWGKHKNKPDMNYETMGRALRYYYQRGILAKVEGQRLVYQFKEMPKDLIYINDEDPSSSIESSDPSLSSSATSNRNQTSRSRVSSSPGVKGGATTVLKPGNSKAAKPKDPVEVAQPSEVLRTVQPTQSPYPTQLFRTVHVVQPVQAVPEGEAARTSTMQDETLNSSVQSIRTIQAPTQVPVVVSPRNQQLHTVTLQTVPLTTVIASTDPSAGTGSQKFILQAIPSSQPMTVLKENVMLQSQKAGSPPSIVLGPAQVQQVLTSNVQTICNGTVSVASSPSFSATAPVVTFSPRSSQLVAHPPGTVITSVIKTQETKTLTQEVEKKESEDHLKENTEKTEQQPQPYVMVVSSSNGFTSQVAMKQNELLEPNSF
# How it was run: as §1
# EHF = biological target: T4, EHF (Homo sapiens, UniProt Q9NZC4 1-300)
# T4 sequence: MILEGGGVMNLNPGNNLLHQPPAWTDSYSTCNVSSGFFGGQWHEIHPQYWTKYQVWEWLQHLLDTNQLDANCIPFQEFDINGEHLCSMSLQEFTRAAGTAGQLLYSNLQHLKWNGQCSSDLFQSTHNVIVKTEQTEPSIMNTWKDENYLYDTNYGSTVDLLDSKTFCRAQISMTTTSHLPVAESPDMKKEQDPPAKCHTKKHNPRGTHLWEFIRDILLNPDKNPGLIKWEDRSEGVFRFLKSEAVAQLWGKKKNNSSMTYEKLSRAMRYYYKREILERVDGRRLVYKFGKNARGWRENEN
# How it was run: as §1
# SPI1 = SPI1 (Homo sapiens, UniProt P17947 1-270)
# How it was run: as §1
# SPIB = SPIB (Homo sapiens, UniProt Q01892 1-262)
# SPIB, sequence (Q01892 whole entry): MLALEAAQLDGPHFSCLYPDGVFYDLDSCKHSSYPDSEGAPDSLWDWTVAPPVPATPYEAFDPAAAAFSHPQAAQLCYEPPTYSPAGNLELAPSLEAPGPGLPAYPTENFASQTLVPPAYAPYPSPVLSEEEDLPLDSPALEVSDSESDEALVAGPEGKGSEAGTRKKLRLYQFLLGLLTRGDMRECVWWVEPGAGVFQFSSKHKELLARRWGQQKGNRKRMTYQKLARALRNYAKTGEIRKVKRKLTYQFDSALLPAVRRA
# How it was run: as §1
# ELK3 = biological target: T5, ELK3 (Homo sapiens, UniProt P41970 1-407)
# T5 sequence: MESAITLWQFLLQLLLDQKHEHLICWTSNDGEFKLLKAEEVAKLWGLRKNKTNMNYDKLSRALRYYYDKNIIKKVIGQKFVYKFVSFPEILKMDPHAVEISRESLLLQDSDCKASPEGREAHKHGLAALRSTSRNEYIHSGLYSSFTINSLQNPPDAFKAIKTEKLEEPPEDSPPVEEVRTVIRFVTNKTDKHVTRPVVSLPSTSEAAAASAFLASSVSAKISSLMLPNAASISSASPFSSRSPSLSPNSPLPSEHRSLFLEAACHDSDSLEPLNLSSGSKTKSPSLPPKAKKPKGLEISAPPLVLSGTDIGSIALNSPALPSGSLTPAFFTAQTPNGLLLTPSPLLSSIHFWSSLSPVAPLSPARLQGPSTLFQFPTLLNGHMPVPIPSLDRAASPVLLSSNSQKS
# How it was run: as §1
# FEV = biological target: T6, FEV (Homo sapiens, UniProt Q99581 1-238)
# T6 sequence: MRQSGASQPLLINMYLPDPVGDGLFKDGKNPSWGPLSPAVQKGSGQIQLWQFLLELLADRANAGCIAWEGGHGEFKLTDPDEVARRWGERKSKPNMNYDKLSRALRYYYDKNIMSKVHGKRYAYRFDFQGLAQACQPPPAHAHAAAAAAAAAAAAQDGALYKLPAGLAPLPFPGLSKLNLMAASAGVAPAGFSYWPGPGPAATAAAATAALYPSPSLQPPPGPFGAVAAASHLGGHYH
# How it was run: as §1
# ETV5 = ETV5 (Homo sapiens, UniProt P41161 1-510)
# ETV5, sequence (P41161 whole entry): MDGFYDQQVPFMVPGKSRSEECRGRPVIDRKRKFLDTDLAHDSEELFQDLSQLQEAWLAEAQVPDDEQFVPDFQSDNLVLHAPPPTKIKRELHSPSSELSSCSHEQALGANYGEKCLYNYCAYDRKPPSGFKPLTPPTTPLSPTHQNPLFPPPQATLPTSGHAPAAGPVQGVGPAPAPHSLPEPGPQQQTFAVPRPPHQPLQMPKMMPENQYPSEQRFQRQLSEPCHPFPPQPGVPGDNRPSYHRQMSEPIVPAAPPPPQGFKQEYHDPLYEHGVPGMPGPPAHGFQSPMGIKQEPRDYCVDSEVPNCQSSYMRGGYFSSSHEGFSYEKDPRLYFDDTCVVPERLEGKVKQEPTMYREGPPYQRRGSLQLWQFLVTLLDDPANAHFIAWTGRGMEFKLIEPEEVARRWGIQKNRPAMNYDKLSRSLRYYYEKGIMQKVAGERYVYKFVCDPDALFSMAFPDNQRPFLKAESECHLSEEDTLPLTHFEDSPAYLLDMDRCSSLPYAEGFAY
# How it was run: as §1
# SPIC = biological target: T7, SPIC (Homo sapiens, UniProt Q8N5J4 1-248)
# T7 sequence: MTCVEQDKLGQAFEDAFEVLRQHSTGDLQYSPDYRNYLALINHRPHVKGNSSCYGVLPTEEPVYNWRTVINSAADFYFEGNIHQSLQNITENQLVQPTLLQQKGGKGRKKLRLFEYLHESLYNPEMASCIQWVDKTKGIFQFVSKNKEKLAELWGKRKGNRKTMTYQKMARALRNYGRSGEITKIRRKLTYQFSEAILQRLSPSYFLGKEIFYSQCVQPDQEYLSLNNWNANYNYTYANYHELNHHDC
# How it was run: as §1
# ELF4 = ELF4 (Homo sapiens, UniProt Q99607 1-663)
# ELF4, sequence (Q99607 whole entry): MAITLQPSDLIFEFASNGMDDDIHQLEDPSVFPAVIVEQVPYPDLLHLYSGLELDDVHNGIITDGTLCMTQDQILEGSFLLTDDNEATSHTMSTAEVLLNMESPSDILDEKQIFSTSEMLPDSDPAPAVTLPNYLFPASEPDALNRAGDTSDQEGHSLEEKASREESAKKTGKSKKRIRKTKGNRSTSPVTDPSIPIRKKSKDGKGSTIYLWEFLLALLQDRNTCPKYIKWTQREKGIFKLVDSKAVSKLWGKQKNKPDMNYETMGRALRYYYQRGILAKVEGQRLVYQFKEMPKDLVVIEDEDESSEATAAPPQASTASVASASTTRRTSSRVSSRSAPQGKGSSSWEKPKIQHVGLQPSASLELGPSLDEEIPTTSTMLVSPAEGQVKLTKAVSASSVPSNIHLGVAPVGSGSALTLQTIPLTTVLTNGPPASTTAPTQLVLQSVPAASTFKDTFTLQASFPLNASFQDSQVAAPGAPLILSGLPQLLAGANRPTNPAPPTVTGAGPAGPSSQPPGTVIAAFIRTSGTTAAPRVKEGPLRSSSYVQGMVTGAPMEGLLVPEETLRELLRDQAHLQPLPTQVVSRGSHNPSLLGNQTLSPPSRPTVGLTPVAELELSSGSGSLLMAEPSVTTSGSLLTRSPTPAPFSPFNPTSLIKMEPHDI
# How it was run: as §1
# ERF = biological target: T8, ERF (Homo sapiens, UniProt P50548 1-548)
# T8 sequence: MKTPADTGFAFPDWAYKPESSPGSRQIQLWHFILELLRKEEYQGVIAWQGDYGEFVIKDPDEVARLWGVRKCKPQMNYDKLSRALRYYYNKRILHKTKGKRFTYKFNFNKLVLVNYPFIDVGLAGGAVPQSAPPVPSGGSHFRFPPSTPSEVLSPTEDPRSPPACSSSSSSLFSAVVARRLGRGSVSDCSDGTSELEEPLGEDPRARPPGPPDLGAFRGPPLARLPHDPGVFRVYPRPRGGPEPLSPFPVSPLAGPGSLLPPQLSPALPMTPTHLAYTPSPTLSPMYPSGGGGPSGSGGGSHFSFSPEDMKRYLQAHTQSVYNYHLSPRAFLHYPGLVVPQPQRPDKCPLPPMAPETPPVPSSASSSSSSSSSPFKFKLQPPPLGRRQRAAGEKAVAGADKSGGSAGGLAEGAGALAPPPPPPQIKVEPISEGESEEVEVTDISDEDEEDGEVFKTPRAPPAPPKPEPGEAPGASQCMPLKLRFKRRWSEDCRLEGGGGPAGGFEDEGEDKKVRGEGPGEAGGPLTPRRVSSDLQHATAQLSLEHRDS
# How it was run: as §1
# ETV3L = biological target: T9, ETV3L (Homo sapiens, UniProt Q6ZN32 1-361)
# T9 sequence: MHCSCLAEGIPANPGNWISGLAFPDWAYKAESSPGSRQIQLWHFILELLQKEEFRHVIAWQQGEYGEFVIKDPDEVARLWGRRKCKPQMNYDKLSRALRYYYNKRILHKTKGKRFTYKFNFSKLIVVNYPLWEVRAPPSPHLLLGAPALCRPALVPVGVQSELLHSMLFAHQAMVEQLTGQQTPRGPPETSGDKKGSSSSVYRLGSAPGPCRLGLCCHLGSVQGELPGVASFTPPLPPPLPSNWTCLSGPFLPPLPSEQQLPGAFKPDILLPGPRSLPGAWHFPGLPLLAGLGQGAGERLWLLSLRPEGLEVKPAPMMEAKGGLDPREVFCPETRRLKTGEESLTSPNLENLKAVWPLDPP
# How it was run: as §1
# ETS2 = biological target: T10, ETS2 (Homo sapiens, UniProt P15036 1-469)
# T10 sequence: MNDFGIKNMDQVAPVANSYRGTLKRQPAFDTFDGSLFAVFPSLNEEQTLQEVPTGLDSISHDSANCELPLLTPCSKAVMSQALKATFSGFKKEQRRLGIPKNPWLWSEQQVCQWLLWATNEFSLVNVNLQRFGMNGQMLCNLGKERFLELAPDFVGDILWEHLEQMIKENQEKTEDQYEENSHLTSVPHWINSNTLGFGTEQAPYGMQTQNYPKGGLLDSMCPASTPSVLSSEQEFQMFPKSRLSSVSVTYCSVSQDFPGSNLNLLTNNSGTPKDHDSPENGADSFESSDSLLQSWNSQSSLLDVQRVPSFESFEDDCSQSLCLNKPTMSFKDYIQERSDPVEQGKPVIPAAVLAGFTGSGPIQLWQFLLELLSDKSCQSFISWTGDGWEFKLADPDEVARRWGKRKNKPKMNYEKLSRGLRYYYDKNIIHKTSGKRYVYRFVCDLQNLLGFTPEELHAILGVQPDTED
# How it was run: as §1
# ETV6 = ETV6 (Homo sapiens, UniProt P41212 1-452)
# ETV6, sequence (P41212 whole entry): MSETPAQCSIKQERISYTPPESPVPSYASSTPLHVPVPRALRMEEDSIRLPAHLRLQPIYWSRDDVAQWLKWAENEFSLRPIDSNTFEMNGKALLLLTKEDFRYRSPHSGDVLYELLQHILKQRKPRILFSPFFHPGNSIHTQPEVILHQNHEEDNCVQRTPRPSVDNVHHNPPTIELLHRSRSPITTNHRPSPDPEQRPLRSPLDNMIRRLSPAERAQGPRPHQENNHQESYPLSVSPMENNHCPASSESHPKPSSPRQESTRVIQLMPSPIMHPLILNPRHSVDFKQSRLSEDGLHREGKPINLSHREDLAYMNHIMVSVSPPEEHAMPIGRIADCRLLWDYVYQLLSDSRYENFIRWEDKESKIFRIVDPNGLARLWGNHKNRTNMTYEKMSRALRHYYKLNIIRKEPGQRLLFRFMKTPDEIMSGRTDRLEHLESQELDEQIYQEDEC
# How it was run: as §1
sequence,measurement,setting,value
CAGCTA,binding signal,FLI1,"1.1 fold enrichment (6-mer frequency, TF over GST control)"
same,binding signal,GABPA,"1.06 fold enrichment (6-mer frequency, TF over GST control)"
same,binding signal,ERG,"1.03 fold enrichment (6-mer frequency, TF over GST control)"
same,binding signal,ELF1,"1.07 fold enrichment (6-mer frequency, TF over GST control)"
same,binding signal,EHF,"1.05 fold enrichment (6-mer frequency, TF over GST control)"
same,binding signal,SPI1,"1.03 fold enrichment (6-mer frequency, TF over GST control)"
same,binding signal,SPIB,"1.04 fold enrichment (6-mer frequency, TF over GST control)"
same,binding signal,ELK3,"1.02 fold enrichment (6-mer frequency, TF over GST control)"
same,binding signal,FEV,"1.02 fold enrichment (6-mer frequency, TF over GST control)"
same,binding signal,ETV5,"1.01 fold enrichment (6-mer frequency, TF over GST control)"
same,binding signal,SPIC,"1.07 fold enrichment (6-mer frequency, TF over GST control)"
same,binding signal,ELF4,"1.03 fold enrichment (6-mer frequency, TF over GST control)"
same,binding signal,ERF,"1.08 fold enrichment (6-mer frequency, TF over GST control)"
same,binding signal,ETV3L,"1.05 fold enrichment (6-mer frequency, TF over GST control)"
same,binding signal,ETS2,"1.06 fold enrichment (6-mer frequency, TF over GST control)"
same,binding signal,ETV6,"1.01 fold enrichment (6-mer frequency, TF over GST control)"
